The source of these data is PubChem BioAssay AID1851 (National Center for Advancing Translational Sciences (NCATS), 2009).

Screen size: about 16,000 compounds; about 5,100 (32%) were called active. Inconclusive results (about 25%) are left out. The list shows a part of the results. Unmarked numbers belong to inactive results. The call rests on the fitted dose curve; in most records, active means well fitted curve in the direction sought with a large enough effect; inconclusive means small, poorly fitted or top-dose-only effect, or effect the other way; inactive means no such curve, though single readings can be large or run the other way.

In general, AC50 refers to the midpoint of the concentration-response curve, whichever way the signal moves.
On the % scale 0 is the no-effect control and ±100 the full control effect.

For this experiment, the target named is Cytochrome P450 3A4 (Homo sapiens) (UniProt P08684). Description: Cytochrome panel assay with activity outcomes. Particulars: recombinant CYP, pro-luciferin dealkylation, luminescence, p450-cyp3a4; series mostly up to 57.1 µM; activity, negative = inhibition: at the top concentration.
Chain of Cytochrome P450 3A4 (Homo sapiens) (P08684 whole entry, looked up): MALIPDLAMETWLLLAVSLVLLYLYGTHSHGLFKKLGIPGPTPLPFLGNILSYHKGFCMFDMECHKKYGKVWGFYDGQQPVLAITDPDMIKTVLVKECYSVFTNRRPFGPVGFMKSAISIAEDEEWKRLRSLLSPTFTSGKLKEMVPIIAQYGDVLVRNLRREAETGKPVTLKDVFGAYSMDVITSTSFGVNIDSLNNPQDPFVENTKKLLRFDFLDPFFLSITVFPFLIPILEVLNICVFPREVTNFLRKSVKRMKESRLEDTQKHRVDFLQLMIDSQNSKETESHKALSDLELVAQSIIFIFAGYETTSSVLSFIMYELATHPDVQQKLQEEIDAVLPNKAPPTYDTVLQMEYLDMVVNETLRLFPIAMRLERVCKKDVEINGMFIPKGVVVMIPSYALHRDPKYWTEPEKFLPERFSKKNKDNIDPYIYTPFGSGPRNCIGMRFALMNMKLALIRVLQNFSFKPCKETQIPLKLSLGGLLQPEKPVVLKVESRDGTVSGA
As for `Cc1ccc(-n2cc(C(=O)c3ccc4ccccc4c3O)cn2)cc1`, the “activity, negative = inhibition” value is -15.6%.
Consider `CSc1nc(C2CC2)cc(-c2cccs2)c1C#N`, for which the “activity, negative = inhibition” value is -28.1%.
As for `CS(=O)(=O)N1CCC2(CCN(c3ccccc3)CC2)CC1`, the “activity, negative = inhibition” value is -15.8%.
The same measure, in the same setting: the value for `Clc1ccc2c(c1)C=Nc1c(NCc3ccccc3)ncnc1O2` was 0.142%.
On to `CCCCC(=O)N/N=C(\C)CC(=O)Nc1cc(Cl)ccc1OC`, for which the AC50 was 4.47 µM (active).
Regarding `O=S(=O)(NC1CCN(Cc2ccccc2)CC1)c1cccc2cccnc12`, the AC50 was 15.8 µM (active).
Consider `CC(=O)[C@@H](C)CCO[C@@]1(C)OCC[C@@H]1C`, for which the activity, negative = inhibition was -5.36% [at 11.4 µM].
Regarding `COC(=O)C(C)Sc1ccc2nnc(-c3ccc(F)cc3)n2n1` (centres undefined), the “activity, negative = inhibition” value is -17.6%.
On to `Cc1ccc2c(c1)N(CC(=O)NC1CCCc3ccccc31)C(=O)CO2` (centres undefined), for which the AC50 is 7.08 µM (active).
In the case of `Cn1c(=O)c2cc(S(=O)(=O)NCCC(=O)NCc3ccccc3Cl)ccc2n(C)c1=O`, the AC50 was 14.1 µM (active).
Still for that read-out and setting: in the case of `CCOC(=O)c1cc(-c2ccccc2)sc1NC(=O)c1ccc(OC)cc1` it was “inactive”.
The same measure, in the same setting: in the case of `CCC(CC)C(=O)Nc1cccc(/C(C)=N/NC(=O)c2c(Br)cnn2C)c1` it was 14.1 µM (active); in that of `COc1ncc2nc(-c3cccc(C#N)c3)c(=O)n(CCC#N)c2n1`, 25.1 µM (active); in that of `C=CCn1c(SCc2ccc(C(=O)Nc3ccccc3)cc2)nnc1-c1ccccc1`, 4.47 µM (active).
Turning to `CCN=C(Nc1cccc(F)c1)SC1CC(=O)N(c2ccc(OC)cc2)C1=O` (centres undefined), the AC50 is 6.31 µM (active).
For the compound `COC(=O)N1CCC2(CC1)CCN(c1ccncc1)CC2`, the “activity, negative = inhibition” value was -26.8%.
`COc1ccc(NC(=O)CSc2nnc(C3CC3)n2-c2ccccc2)cc1`: the AC50 is 3.16 µM (active).
In the case of `CCCOc1ccc(C(=O)NNC(=S)NC(=O)c2cc(-c3ccccc3)nc3ccccc23)cc1`, the AC50 was 8.91 µM (active).
For the compound `COC(=O)[C@@]1(Cc2ccccc2)[C@H]2c3cc(C(=O)N4CCCC4)n(Cc4ccc(O)c(OC)c4)c3C[C@H]2CN1C(=O)c1ccccc1`, the AC50 is 2 µM (active).
Turning to `CCNc1ncc2nc(-c3cn(C)c4ccccc34)c(=O)n(Cc3ccc(F)cc3)c2n1`, the AC50 was 15.8 µM (active).
Consider `N/C(=N\OC(=O)c1cc(-c2ccccc2)nc2ccccc12)c1ccc(Cl)cc1`, for which the “activity, negative = inhibition” value is 28.2%.
Regarding `COc1ccc2[nH]cc(CCNc3nc(-c4ccc(N(C)C)cc4)nc4ccccc34)c2c1`, the AC50 was 2.51 µM (active).
`O=C(O)[C@@H](O)Cc1ccccn1`: the activity, negative = inhibition was 15.2% [at 11.4 µM].
On to `CC1CCc2c(C(=O)Nc3nccs3)csc2C1` (centres undefined), for which the activity, negative = inhibition is -19.8% [at 11.4 µM].
As to `FC(F)(F)c1cc(Sc2ccccc2)nc(-c2ccccn2)n1`, the activity, negative = inhibition was 22.3% [at 11.4 µM].
Regarding `C(/C=C/c1ccco1)=N/N1CCN(c2ccccc2)CC1`, the “activity, negative = inhibition” value is 7.59%.
`CCN(CC)C(=O)CSc1nnc(C2CCCCC2)o1`: the “activity, negative = inhibition” value is -27.4%.
The same measure, in the same setting: in the case of `Cn1c(=O)c(-c2cccc(Cl)c2)nc2cncnc21` it was -21.6%; in that of `O=C1C2C3C=CC(C2C(=O)N1CN1CCOCC1)C1C2C(=O)N(CN4CCOCC4)C(=O)C2C31` (centres undefined), -1.18% [at 11.4 µM]; in that of `O=C(O)/C=C(/C(=O)O)[C@]12CCN3CC4=CCO[C@@H]5CC(=O)N[C@@H]1[C@H]5[C@H]4C[C@H]32`, 2.64% [at 11.4 µM].
Turning to `Nc1nc(Cl)cc(NCCO)n1`, the activity, negative = inhibition was -4.92% [at 11.4 µM].
Turning to `O=C(c1ccncc1)N1CCC2(CCCN(C(c3ccccc3)c3ccccc3)C2)CC1`, the AC50 was 1 µM (active).
Still for that read-out and setting: the value for `C#CCSc1nnc(-c2cc3c(C(F)(F)F)nn(C)c3s2)n1C` was 7.94 µM (active).
As for `Cc1occc1C(=O)NNC(=O)c1ccc(F)cc1`, the “activity, negative = inhibition” value was 18.8%.
With `CC(SCc1cn2cc(Cl)ccc2n1)C(=O)O` (centres undefined), the “activity, negative = inhibition” value was -11.1%.
`O=S(=O)(Nc1ccc(Cc2ccncc2)cc1)c1ccc(Br)cc1`: the AC50 was 0.355 µM (active).
Consider `O=C1C2Sc3[nH]c(=O)sc3C(c3ccccc3)C2C(=O)N1c1ccccc1` (centres undefined), for which the AC50 was 7.94 µM (active).
In the case of `CCOC(=O)Cn1c(CN(Cc2ccccc2)Cc2ccccc2)nc2c1c(=O)[nH]c(=O)n2C`, the AC50 was 25.1 µM (active).
Take `CCNc1nnc(-c2ccncc2)s1`: the activity, negative = inhibition is -14.1% [at 11.4 µM].
With `CCCCCCCOC1(c2ccccc2)OC(=O)c2ccccc21` (centres undefined), the “activity, negative = inhibition” value was -21.5%.
With `CC1(C)[C@@H]2CC[C@]1(C)[C@@H](OC(=O)CSC#N)C2`, the activity, negative = inhibition was -20.6% [at 11.4 µM].
Turning to `N[C@H](CCC(=O)NCS(=O)(=O)O)C(=O)O`, the “activity, negative = inhibition” value is -6.84%.
For the compound `O=C(c1ccncc1)N1CCC2(CC1)CN(c1cccc(-c3ccccc3)c1)C2`, the AC50 was 7.94 µM (active).
On to `CCn1c(SCC(=O)NC(=O)NCc2ccco2)nnc1-c1cccs1`, for which the AC50 was 1.26 µM (active).
As to `COc1cccc(-c2ccc3ncnc(NCc4cnc(C)cn4)c3c2)c1`, the AC50 was 7.94 µM (active).
Turning to `C/C(=N\OC(=O)c1ccc(F)cc1)c1nccs1`, the “activity, negative = inhibition” value was 4.23%.
Turning to `CC(C)(C)C(=O)N1CCc2cc(-c3csc(N)n3)ccc21`, the AC50 was 8.91 µM (active).
Take `COc1ccc2[nH]cc(CCNc3nc(-c4ccc(C(=O)N(C)C)cc4)nc4ccccc34)c2c1`: the AC50 is 2.51 µM (active).
For `O=c1cnc2cnc(N3CCOCC3)nc2n1C1CC1`, the “activity, negative = inhibition” value was 8.49%.
On to `COc1cccc(Cn2c(=O)c(-c3ccccc3)nc3cnc(OC)nc32)c1`, for which the AC50 is 7.94 µM (active).
As to `Cc1noc(C)c1-c1nc(NCc2cccs2)c2ccccc2n1`, the AC50 was 6.31 µM (active).
On to `COC(=O)c1sccc1NC(=O)CN(C)NS(=O)(=O)c1ccc(F)cc1`, for which the “activity, negative = inhibition” value is 3.97%.
On to `CCOC(=O)c1ccccc1NC(=O)CSc1cccc[n+]1[O-]`, for which the “activity, negative = inhibition” value was -12.9%.
For `COc1ccccc1CN1CC[C@@]2(CCCN(C(=O)c3c(C)noc3C)C2)C1`, the AC50 is 1.58 µM (active).
Turning to `CCCCn1c(SCC(=O)Nc2nccs2)nc2ccccc2c1=O`, the AC50 was 3.16 µM (active).
Consider `O=C(CNC(=O)c1ccccn1)N/N=C/c1ccccc1`, for which the activity, negative = inhibition was -5.67% [at 2.29 µM].
Take `CC(C)CNC(=S)N1CCN(C)CC1`: the AC50 entry was “inactive”.
Turning to `O[C@H](COc1ccccc1)CN1CCCCC1`, the activity, negative = inhibition was -3.03% [at 11.4 µM].
As to `COc1ccc2[nH]cc(CCNc3ncnc4ccc(-c5ccccc5C#N)cc34)c2c1`, the AC50 is 2 µM (active).
Take `Cc1ccc(S(=O)(=O)N2CCN(C(=O)CN3CCN(C)CC3)C2)cc1`: the “activity, negative = inhibition” value is -21.9%.
On to `Cc1c(C)c2c(C)[nH]nc2oc1=O`, for which the activity, negative = inhibition is 4.7% [at 11.4 µM].
Consider `COC(=O)[C@@]1(Cc2ccccc2)[C@H]2c3cc(C(=O)N(C)C)n(Cc4c(CO)[nH]cc(C)c4=O)c3C[C@H]2CN1C(=O)c1ccccc1`, for which the AC50 was 1.58 µM (active).
Consider `O=c1c(-c2ccccc2)nc2cncnc2n1C1CC1`, for which the “activity, negative = inhibition” value is -32.8%.
Consider `COc1cc(C(=O)NCc2cccc3ccccc23)cc(Cl)c1OC`, for which the AC50 is 10 µM (active).
